Assays:
Assay type in all cases: functional
Plasmodium falciparum [1] = assay: GSK_TCMDC: Inhibition of Plasmodium falciparum 3D7 in whole red blood cells, using parasite LDH activity as an index of growth. Test compounds present at 2uM
Plasmodium falciparum [2] = assay: GSK_TCMDC: Inhibition of Plasmodium falciparum Dd2 in whole red blood cells, using parasite LDH activity as an index of growth. Test compounds present at 2uM
HepG2 = assay: GSK_TCMDC: Percent inhibition of human HepG2 cell line. Test compounds present at 10uM.

SMILES | Inhibition (Plasmodium falciparum [1]) | Inhibition (Plasmodium falciparum [2]) | Inhibition (HepG2)
CC(C)c1ccc(NC(=O)NCCCC2CCCN(CCCCCNC(=O)/C=C/c3ccc(Cl)c(Cl)c3)C2)cc1 (configuration not stated) | 90% | 42% | 25%
COc1cc(OC)c2c(C)cc(NCCCN3CCOCC3)nc2c1 | 99% | 3% | 6%
CN1CCN(CCCN(Cc2csc(-c3ccc(CNCc4ccccc4)cc3)n2)C(=O)Nc2ccc3ccccc3c2)CC1.O=C(O)C(F)(F)F | 94% | 63% | 12%
CC(=O)O.Cc1cc(F)ccc1[C@H]1CNCCN1C(=O)N(C)[C@@H](C)c1cc(C(F)(F)F)cc(C(F)(F)F)c1 | 100% | 99% | 20%
COc1ccc2nc3cc(Cl)ccc3c(N)c2c1.Cl | 100% | 100% | 100%
Cc1cccc2nc(-c3ccc(-c4ccc(NC(=O)C(C)CN5CCN(C)CC5)cc4)s3)[nH]c12 (configuration not stated) | 100% | 99% | 17%
COc1cccc(Nc2nc(Nc3cccc(C#N)c3)cc(C(F)(F)F)n2)c1 | 99% | 45% | 15%
Cc1cc(NC2CCN(CC3CCCCC3)C2)nc(Nc2ccc(Br)cc2)n1 (configuration not stated) | 100% | 83% | 22%
CN(C)CCN(C)Cc1ccc(-c2cccc(NC(=O)c3ccc(Cl)cc3)c2)cc1.O=C(O)C(F)(F)F | 97% | 71% | 69%
Cc1cc(NCCc2ccc(O)cc2)nc(NCC(c2ccccc2)c2ccccc2)n1 | 100% | 77% | 22%
Cl.O=C(OCC1CCN(Cc2ccccc2)C1)c1ccc(Cl)cc1 (configuration not stated) | 100% | 4% | 0%
COc1ccc2nccc(N3CCC(CCNCc4ccc5c(n4)NC(=O)CS5)CC3)c2n1.Cl | 100% | 75% | 32%
CN1CCN(CCCN(Cc2csc(-c3ccc(CNCc4ccccc4)cc3)n2)C(=O)c2cc(F)cc(F)c2)CC1.O=C(O)C(F)(F)F | 97% | 53% | 60%
CCCCCCn1c(Sc2ccc(C#N)c([N+](=O)[O-])c2)nnc1-c1cc(OC)cc(OC)c1 | 95% | 41% | 35%
S=C(NCCc1ccccc1)Nc1ccc2ncsc2c1 | 96% | 3% | 0%
Cc1cc(NC2CCCC2)nc(Nc2ccccc2)n1 | 100% | 75% | 26%
CC(c1cccc(Nc2nccc(-c3c(-c4cccc(NC(=O)c5c(F)cccc5F)c4)nn4ccccc34)n2)c1)S(C)(=O)=O (configuration not stated) | 98% | 99% | 76%
O=C(Nc1ccc(OC2CCN(Cc3ccccc3)CC2)c(Cl)c1)c1ccc(F)cc1.O=C(O)C(F)(F)F | 94% | 92% | 30%
Cc1ccc(S(=O)(=O)N2CCN(C(=O)c3cc(-c4ccccc4)n[nH]3)CC2)cc1 | 91% | 88% | 0%
Cc1cccc2nc(-c3ccc(-c4cccc(CNCCCN5CCCC5=O)c4)cc3)[nH]c12.O=C(O)C(F)(F)F | 96% | 3% | 6%
FC(F)(F)c1cccc(N=C(S)NN=Cc2ccccn2)c1 | 100% | 99% | 29%
O=C(N[C@@H](CC1CCCCC1)C(=O)NC1CCCc2ccccc21)c1ccc(O)c(-c2cccc(C(F)(F)F)c2)c1 (some centres not stated) | 100% | 99% | 0%
O=C(NCCNc1ccnc(Nc2ccc(F)cc2)n1)c1cc2ccccc2s1 | 99% | 34% | 0%
CCNc1cc(C(=O)N[C@@H](Cc2ccco2)[C@H](O)CNC2CCCCC2)cc(N2CCCCS2(=O)=O)c1.Cl | 91% | 57% | 14%
CCCCSc1nc2c(c(=O)n1Cc1ccco1)C1(CCCCC1)Cc1ccccc1-2 | 96% | 78% | 13%
Cl.N#Cc1ccc2c(c1)CN(CCC1CCC(NC(=O)c3cc4ccccc4cc3N)CC1)CC2 (configuration not stated) | 80% | 52% | 5%
Cc1cc2nc(-c3ccc(OCC(=O)NCc4ccc(C(C)(C)C)cc4)cc3)[nH]c2cc1C | 94% | 0% | 11%
CC(=O)Nc1cccc(C(=O)Nc2nc3ccc(-c4cc(=O)[nH]c(Nc5ccccc5Cl)n4)cc3[nH]2)c1 | 99% | 62% | 0%
CNC(=O)CSc1nnc(-c2ccc(C)cc2)c(-c2ccc(C)cc2)n1 | 94% | 49% | 2%

From ChEMBL document CHEMBL1157539, “Thousands of chemical starting points for antimalarial lead identification” (Nature, 2010)
